# High-throughput results as filed in PubChem BioAssay.
# This is a sample that favours compounds with a hit; in the whole collection about 3.2% have one here.
# A549 tox = Nrf2 qHTS screen for inhibitors: counterscreen for cytotoxicity; A549 ARE-Fluc cells, CellTiter-Fluor viability, 18-24 h; Potency, µM (titrated, usually from 46 µM), usual class: inhibitors; 390,000 tested, 0.16% active; AID 504648, 2011
#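 Cytotoxicity counterscreen: CellTiter-Fluor fluorescence was measured in A549 ARE_Fluc cells after 18-24 h of compound exposure in a concentration series. The subsequent BugLite luminescent read reports ARE-luciferase activity.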
# Nrf2 ARE act = qHTS of Nrf2 Activators; 410,000 tested, 0.31% active; AREc32 ARE-luciferase reporter (MCF7-derived line), luminescence, 24 h; AID 624171, 2012; Potency, µM (titrated, usually from 46.1 µM), most hits filed as activators; also: nearly all actives have a fitted effect of over 65% in size
#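 AREc32 cells carrying an ARE-driven firefly luciferase reporter were seeded at 1000 cells/well in OPTI-MEM with 5% FBS, then exposed to compound for 24 hr at 37 deg C. Luminescence was read with Steady-Glo after 30 min at RT.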
# BRCA1 expr act = qHTS Assay to Identify Small Molecule Activators of BRCA1 Expression. MCF7-BRCA1-FFLuc reporter, luminescence, 48 h; response scale: scaled: vehicle 0%, 10 µM genistein 100%. Potency, µM (top dose mostly 46.1 µM), actives largely listed as activators. 380,000 tested, 1.1% active. AID 624202, 2012; also: nearly all actives have a fitted effect of over 80% in size
#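 MCF7-BRCA1-FFLuc, 2000 cells/well; 2 h attach, 37 °C/5% CO2; compound 48 h; luciferase substrate 15 min; luminescence end-point. Norm. to genistein 10 microM max activation and DMSO; concentration-response curves fitted.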
# IL2 activator = qHTS of IL-2 Activators | IL-2 activation reporter assay, cell-based qHTS; stimulated with anti-CD3/CD4/CD28 beads; in transgenic mouse T cells | activation, % (series mostly up to about 46 µM) | 360,000 tested, 0.065% active; in the data active = activation above about 50%; inconclusive = mostly about 30% to 49%
#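 Unstimulated transgenic mouse T cells, 750 per well, received compound and, after 60 minutes, anti-CD3/anti-CD4 bead plus anti-CD28 stimulation. EGFP and DsRed were quantified after 18 hours.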
# p53 reactivation = qHTS assay for re-activators of p53 using a Luc reporter | H1299 p53-A138V BP100-luciferase reporter, luminescence, 24 h | 320,000 tested, 0.063% active | Potency, µM (titrated, usually from 92.2 µM), usual class: activators; also: nearly all actives have a fitted effect of over 45% in size
#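 H1299 (p53-null), stable ts p53-A138V + BP100-Luc; 1000 cells/well, Opti-MEM/10% FBS; cpd 4 pt, 1:5; 24 h, 37 deg C, 5% CO2; detection reagent 10 min RT; luminescence.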
# Nrf2 block = Nrf2 qHTS screen for inhibitors | A549 ARE-Fluc reporter, luciferase luminescence, 18-24 h | Potency, µM (top dose mostly 46 µM), actives largely listed as inhibitors | 360,000 tested, 2.1% active; also: nearly all actives have a fitted effect of over 60% in size
#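 Nrf2 activity is the BugLite luminescence, read 15 min after reagent at room temperature, following CellTiter-Fluor cytotoxicity readout (30 min, 37C). Compound titrations were applied for 18-24 h to 5000 A549 ARE_Fluc cells/well in 5% FBS OPTI-MEM.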
# Numbers stand for hits; n = inactive; u = inconclusive; x = no result shown. Unless noted, calls follow the shape of the dose curve; as a rule, active = well fitted curve in the direction sought with a large enough effect; inconclusive = small, poorly fitted or top-dose-only effect, or another doubt; inactive = no such curve, though single readings can be large; an effect the other way counts as inactive or inconclusive.
SMILES,A549 tox,Nrf2 ARE act,BRCA1 expr act,IL2 activator,p53 reactivation,Nrf2 block
COC(=O)c1c(NC(=O)COc2cccc(C(F)(F)F)c2)sc2c1CCCC2,n,n,x,x,x,n
Cc1ccc(C(=O)N/N=C/c2ccc([N+](=O)[O-])s2)cc1,u,n,n,n,n,16µM
CN1CCN(C(=O)CCCN2C(=O)/C(=C/c3cccc(Br)c3)SC2=S)CC1,u,12.6µM,n,n,u,u
COCc1nnc(NC(=O)c2cc3ccccc3o2)s1,n,n,6.31µM,n,n,u
Cc1ccccc1NC(=O)c1ccc(CNS(=O)(=O)c2ccc3c(c2)C(C)(C)C(=O)N3C)cc1,n,n,x,x,x,n
COc1ccc(OCc2nc3ccccc3n2C(C)C)cc1,n,n,n,n,n,23µM
Cc1noc2ncnc(N3CCN(c4ccccc4F)CC3)c12,n,n,n,x,x,u
O=C(Nc1ccc(C(=O)O)cc1)Nc1ccc([N+](=O)[O-])cc1,n,n,n,n,x,n
Cc1ccc(NC2=C/C(=N\S(=O)(=O)c3cccs3)c3ccccc3C2=O)c(C)c1,18.4µM,n,n,n,n,u
CCc1ccc2c(c1)-c1ccccc1S(=O)(=O)N2CC(=O)N1CCCCC1,n,n,x,x,x,n
CCOC(=O)C(C(C)=O)c1c(Br)c(O)c(O)c2c(C(=O)c3ccc(C)cc3)coc12 (centres undefined),8.2µM,n,n,n,25.1µM,7.31µM
Cc1ccc(C(=O)O/N=C(\N)c2ccc(C(F)(F)F)cn2)cc1,n,n,u,n,u,n
CC(=O)N(C)c1ccc(OCC(O)Cn2c3ccc(Cl)cc3c3cc(Cl)ccc32)cc1 (centres undefined),u,n,n,n,n,20.6µM
CCOc1cc(/C=N/Nc2nc3ccccc3[nH]2)cc(Br)c1OCC(=O)N(C)C,n,n,n,n,n,18.4µM
O=C(Cc1cn2ccsc2n1)OCc1ccccc1,n,n,n,n,n,x
CN(C)C(=S)SCC(=O)Nc1ccc(Cl)cc1Cl,n,n,10µM,n,n,n
CCOC(=O)c1ccccc1NS(=O)(=O)c1ccc(C)cc1,n,n,n,n,n,n
CC(C)(C)OC(=O)N/N=C\c1ccc([N+](=O)[O-])s1,n,n,n,n,u,n
O=C(CN1C(=O)c2ccccc2S1(=O)=O)c1ccccc1F,n,n,n,n,n,u
O=C(N/N=C\c1ccccc1F)c1ccc(-c2ccccc2)cc1,n,n,10µM,n,n,n
CCCCOc1ccc(CSc2nnc(C)n2N)cc1[N+](=O)[O-],n,n,n,n,n,n
O=C(NCC1CCCO1)c1cccc(NS(=O)(=O)c2ccccc2)c1 (centres undefined),n,n,n,n,n,n
CCn1cc([N+](=O)[O-])c(C(=O)Nc2ccc3c(c2)OCCO3)n1,n,n,5µM,n,n,n
O=C(Cc1ccc(Cl)cc1Cl)Nc1ccncc1,n,n,n,n,n,16.4µM
COc1cccc(N2CCN(CC(=O)c3c(C)[nH]c4ccccc34)CC2)c1,u,n,n,n,n,12µM
SMILES,A549 tox,Nrf2 ARE act,BRCA1 expr act,IL2 activator,p53 reactivation,Nrf2 block
CC1Cc2ccccc2N1C(=O)c1ccc(N2CCCCC2)c([N+](=O)[O-])c1 (centres undefined),n,n,n,n,u,23µM
CSc1nnc(N2C(=O)C(O)=C(C(=O)c3ccco3)C2c2ccccc2F)s1 (centres undefined),n,14.1µM,n,n,n,n
Nc1ccc(S(=O)(=O)Nc2cccc3cccnc23)cc1,n,x,x,x,x,n
Fc1ccc(Nc2nc(N/N=C/c3ccco3)nc(N3CCCCC3)n2)cc1,n,n,n,n,n,18µM
COc1ccc(CN2C(=O)CS/C2=N/N=C/c2ccccc2)cc1,n,n,4µM,n,u,n
O=[N+]([O-])c1ccc(-c2ccc(/C=N/Nc3nc(N4CCCC4)nc(N4CCCC4)n3)o2)cc1,n,n,n,n,n,n
